Screening data (PubChem)
Pf growth 48h = P. falciparum growth inhibition at 48 hours (one generation). P. falciparum luciferase growth in erythrocytes, 48 h. Potency, µM (doses to about 28.7 µM), for the others: at the highest dose activity change, negative = inhibition, actives largely listed as inhibitors. 310,000 tested, 5.9% active; further: potency means the concentration at half of the fitted maximal effect; on the % scale 0 is the no-effect control and ±100 the full control effect
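A one-generation exposure of luciferase-tagged malaria parasites in RPMI 1640/Albumax erythrocyte culture, 37 C and 5% CO2. Inhibition is inferred from decreased luminescence after adding detection reagent.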
Shiga inhibitor = inhibitors of Shiga toxin in Vero cells. inhibition, % at 38.7 µM. 290,000 tested, 9.2% active. Vero cells, Shiga toxin protein synthesis inhibition reporter. AID 2315; in the data active means inhibition mostly above about 28%, no sharp cut-off; inactive means mostly below about 43%; further: 0% is about no effect
Cycloheximide cs = counter-screen hit for Shiga toxin inhibitors, cycloheximide; cell reporter, cycloheximide protein synthesis inhibition counterscreen; max response, %; 300,000 tested, 12% active; in the data active means max response mostly above about 13%, no sharp cut-off; inactive means mostly below about 14%; further: read at 38.3 µM for the half of the compounds with a filed dose; 0% is about no effect
NS1 inh = blocks influenza NS1 protein function | Potency, µM (series often up to 46.1 µM), inactives show at the highest dose activity, positive = more growth | 270,000 tested, 0.4% active; calls by dose curve; further: potency means the concentration at half of the fitted maximal effect; actives are rising curves; nearly all actives have a fitted effect of over 50% in size
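Read-out: OD600 growth recovery of NS1-expressing budding yeast. Cells grown overnight at 30C in -URA glucose medium, washed, resuspended and diluted 1:100 in 2% galactose assay medium, pH 6.0. Same strain lacking NS1 served as positive control.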
Pf growth 96h = inhibits malaria parasite growth, 96 h | P. falciparum luciferase reporter growth, 96 h | Potency, µM (doses to about 28.7 µM), for the others: top-dose activity change, negative = inhibition, actives largely listed as inhibitors | 320,000 tested, 6.9% active | AID 504834; further: potency means the concentration at half of the fitted maximal effect; on the % scale 0 is the no-effect control and ±100 the full control effect
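Erythrocytes infected with luciferase-expressing P. falciparum were dispensed at 2% hematocrit and 0.05% parasitemia (final), then incubated with compounds 96 hours at 37 C in 5% CO2. Luminescence after detection reagent addition reported growth.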
Starred values were filed as active, the others as inactive; ? = inconclusive; / = not tested or not shown; + = active, no number; [ ] = another dose, or the depositor's remark. A selection: hits, their analogues and other compounds. The true share with any hit is near 21%. Unless noted, the call rests on the fitted dose curve; in most records, active means well fitted inhibition curve with a large enough effect; inconclusive means small, poorly fitted or top-dose-only effect, or another doubt; inactive means no such curve, though single readings can be large or run the other way.

SMILES	Pf growth 48h	Shiga inhibitor	Cycloheximide cs	NS1 inh	Pf growth 96h
Cc1ccc(C2=NN(C(=O)CCCC(=O)O)C(c3ccc4c(c3)OCO4)C2)cc1 (stereo not given)	-9%	/	7	30%	?
C1=C(c2c[nH]c3ccccc23)CCN(Cc2ccccc2)C1	?	10	7	/	-22%
CC(SCC(=O)Nc1ccccc1)c1nc2ccccc2c(=O)[nH]1 (stereo not given)	-26%	10	9	4%	?
Cc1c(C)n2c(SCC(=O)Nc3cccc4ccccc34)nnc2[nH]c1=O	12µM*	/	/	/	?
C=CCn1c(NCc2ccc3c(c2)OCO3)nc2ccccc21	?	+	33*	-8%	?
Cc1ccc(O)c(N=NC2=C(O)CC(C)(C)CC2=O)c1	?	56*	56*	-22%	?
O=C(N/N=C/c1cccc([N+](=O)[O-])c1)c1cccs1	90%	34	26*	9%	398%
O=C(CN1C(=O)NC2(CCCC2)C1=O)Nc1nc2c(F)cc(F)cc2s1	1%	/	/	/	32%
CCc1ccc(-c2csc(NC(=O)C3CC(=O)N(c4ccc5c(c4)OCCO5)C3)n2)cc1 (stereo not given)	36%	+	14*	?	?
COC(=O)c1cn(C(=O)c2cccc(Br)c2)c2ccccc12	/	-5	-2	-4%	208%
O=C(O)CCc1[nH]c2ccccc2c1Sc1ccccc1	/	-5	-4	3%	1%
Cc1ccc(C(=O)NCc2ccco2)cc1S(=O)(=O)N1CCCCC1	?	-9	3	5%	2.3µM*
CCC(=O)Nc1c(S(=O)(=O)c2ccccc2)c2nc3ccccc3nc2n1C(C)c1ccccc1 (stereo not given)	12µM*	-14	-2	13%	12µM*
COc1ccc(-n2cc(CN3CCC(OC)CC3)c(-c3cccc(F)c3)n2)cc1	10µM*	9	8	6%	25%
Oc1ccc(Cl)cc1CNCc1ccc(Cl)cc1	3.7µM*	/	/	/	5.9µM*
O=C(Nc1cccc(Cl)c1)Nc1nnc(CSCCOc2ccc(Cl)cc2)s1	12µM*	17	8	0%	?
O=C(Nc1nc2ccsc2c(=O)s1)C1CCC1	17%	55*	41*	-1%	36%
CCC(=O)N1CCc2cc(Br)cc(S(=O)(=O)N3CCN(C(=O)c4ccco4)CC3)c21	?	-3	-1	-17%	58%
COC(=O)c1sc2nc(C)c([N+](=O)[O-])c(C)c2c1N	?	24	8	1%	?
CC(OC(=O)c1ccc(NS(=O)(=O)c2ccc3[nH]c(=O)[nH]c3c2)cc1)C(=O)Nc1ccc(Cl)cc1 (stereo not given)	0.83µM*	20	5	13%	0.59µM*
CCN(CC)CCNC(=O)Cn1cnc2sc(C)c(S(=O)(=O)N3CCC(C)CC3)c2c1=O	-4%	8	-2	1%	?
CCOc1cc(/C=N/NC(=O)c2cccs2)cc([N+](=O)[O-])c1O	-1%	49*	45*	-5%	-28%
O=C(Nc1ccc(N2CCN(Cc3ccccc3)CC2)cc1)c1cccnc1	?	-2	1	0%	?
O=C(CCCCCn1c(=S)[nH]c2cc3c(cc2c1=O)OCO3)N1CCN(Cc2ccccc2)CC1	12µM*	11	0	-27%	-1%
COc1ccccc1NC(=O)c1ccccc1N(Cc1ccccc1)S(C)(=O)=O	?	-5	2	2%	?
SMILES	Pf growth 48h	Shiga inhibitor	Cycloheximide cs	NS1 inh	Pf growth 96h
COc1ccc2c(c1OC)c(=O)n1c3ccc(OC(C)C(=O)NCCCN4CCOCC4)cc3c3ccnc2c31 (stereo not given)	3.7µM*	-7	-2	-15%	4.1µM*
CC(=O)c1cccc(NC(=S)N2CCN(S(=O)(=O)c3ccccc3)CC2)c1	?	50	9.7*	15%	4.1µM*
CCCCN1C(=N)C(CC)(CC)C(=O)NC1=O	7%	-13	-3	7%	15µM*
O=C(COc1ccc(Cl)cc1)N1CCN(C(=O)c2ccccc2F)CC1	13%	-4	-7	-1%	37%
COc1ccc(C2/C=C\CN(S(=O)(=O)c3cccc4cccnc34)CC(=O)N2Cc2ccc(F)cc2)cc1 (stereo not given)	?	-4	5	?	12µM*
Cc1nc2ccc(S(=O)(=O)NCC(=O)Nc3ccc(F)cc3)cc2s1	-1%	3	-7	-1%	?
O=c1oc(Nc2cccc(F)c2)nc2ccccc12	154%	105*	18*	0%	97%
O=C(Nc1cccc(Cl)c1)Nc1nnc(CC2=CCCCC2)s1	15µM*	-4	-2	-2%	?
COc1ccc(C(=O)C2CCCN(C(=O)c3n[nH]c4c3CCCC4)C2)cc1OC (stereo not given)	12%	30	16*	0%	-1%
COc1ccc(-n2[nH]c3c4c(ncc3c2=O)CCCCC4)cc1	/	14	-3	/	/
CC(=O)c1cccc(NC2=NCC(C)S2)c1 (stereo not given)	/	5	7	3%	13µM*
O=C(O)C1Nc2ccc(Br)cc2C2C=CCC12 (stereo not given)	1%	-9	-1	25%	40%
Cc1nn(-c2ccc(F)cc2)c(Cl)c1C(=O)N(C)CC(=O)Nc1cccc(F)c1	?	/	/	/	-5%
O=C(NCc1ccccc1)c1ccc(CS(=O)Cc2ccc(Cl)cc2)o1 (stereo not given)	6%	-13	1	-14%	33%
CNC(=O)c1cc(Nc2nnc(-c3ccc(O)cc3)c3ccccc23)ccc1OC	?	-12	-4	-1%	23%
O=C(NN1C(=O)C2C3c4ccccc4C(c4ccccc43)C2C1=O)c1ccc(Cl)cc1 (stereo not given)	?	-5	-1	13%	36%
CC(CN)(NS(=O)(=O)c1ccccc1)c1ccccc1 (stereo not given)	40%	-10	-4	13%	?
CC1CCCCN1C(=O)c1cc(-c2ccc(Cl)c(Cl)c2)on1 (stereo not given)	192%	76	29*	-60%	-3%
CC[C@H]1CN2CCC1C[C@H]2[C@H](O)c1ccnc2ccc(OC)cc12 (stereo not given in full)	0.093µM*	/	/	/	0.052µM*
Fc1cccc(Nc2c3c(nc4ccccc24)CCC3)c1	?	-10	-3	-9%	4%
CCOC(=O)N1C(=O)C2(CCCCC2)N(c2ccccc2Cl)C1=S	3%	13	3	-51%	-4%
